# Measured values from PubChem BioAssay AID624331 (National Center for Advancing Translational Sciences (NCATS), 2012).
# Records with an inconclusive call do not appear. A number with no mark means an inactive call. The source made the active and inactive calls. Calls follow the shape of the dose curve; as a rule, active = well fitted activation curve with a large enough effect; inconclusive = small, poorly fitted or top-dose-only effect; inactive = no such curve, though single readings can be large or run the other way.
# Assay: qHTS assay for re-activators of p53 using a Luc reporter: Hit Validation with no p53 Expressed; as to activity change, positive = activation: 0% is about no effect
# Conditions: p53-null cells, luciferase reporter counter-screen; series mostly up to 46.1 µM; activity change, positive = activation: at the top concentration
# Method in brief: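 Counter-screen of primary hits in a cell line not transfected with p53, in Opti-MEM with 10% FBS; compounds at several concentrations (10 mM stock, 1:5; top 46.1 µM in well), 24 h at 37 deg C, 5% CO2. Luminescence read after 10 min with Amplite reagent.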
# Potency is read from the fitted curve at half-maximal effect.
SMILES,"activity change, positive = activation [%]",Potency
Cc1ccc(-c2noc(CN3CCC(C(N)=O)CC3)n2)cc1,58.6,–
Cc1ccc(-c2nc(-c3cccnc3)no2)c(C)c1,-3.66,–
Cc1cccc(-n2c(C)cc(C(=O)NC3CCCCC3)c2C)c1,47.2,–
CCOC(=O)N1CCN(S(=O)(=O)c2ccc(C(=O)NNc3nc4cc(C)cc(C)c4s3)cc2)CC1,-4.06,–
Cc1ccc2oc(C(=O)Nc3cc(C)on3)c(C)c2c1,–,9.2 µM (active)
O=C(Nc1nc(-c2cccs2)cs1)c1ccc([N+](=O)[O-])o1,-36.5,–
O=C(Nc1ccc(-c2nc3cc(Cl)ccc3c(=O)o2)cc1)c1ccco1,-27.4,–
Cc1cccc(NC(=O)c2cnc3ccccn3c2=O)c1,12.2,–
O=C(CCc1nc(-c2ccccc2F)no1)NC1CCCCCC1,-21.5,–
O=C(C1CCCN1S(=O)(=O)c1ccc(Cl)cc1)N1CCOCC1 (centres undefined),156,–
Cc1ccc(C(=O)NC(=C(Cl)Cl)S(=O)(=O)c2ccccc2)cc1,-47,–
Cc1cccc(NC(=O)Nc2ccc(C)cc2Br)c1,6.7,–
COc1ccc(-c2nnc(SCC(=O)/C(C#N)=C(\C)N)o2)cc1,13.7,–
COc1ccc(CC(=O)Nc2ccc(C(=O)Nc3ccccc3C(=O)O)cc2)cc1OC,-17.2,–
Cc1cc(NC(=O)c2ccc3nccnc3c2)ccc1Br,-28.8,–
CC(=O)/C=C(\C)Nc1ccc(-c2cnc(-c3ccccc3)o2)cc1,2.82,–
N#Cc1ccccc1NC(=O)c1cccc(COc2ccc(Cl)cc2Cl)c1,–,0.116 µM (active)
O=[N+]([O-])c1cccc(NC(=S)N2CCc3ccccc32)c1,-2.98,–
Cc1ccc(/C=C2\SC(=S)N(CCCC(=O)Nc3nccs3)C2=O)cc1,-34.4,–
